Values of other authors as cited in PubChem BioAssay AID977610.
Out of some 3,600 compounds screened, about 3,600 (100%) were called active. Cut-off not given; nearly all actives show Ki up to about 18000 µM. So high a share suggests a set chosen from earlier hits. The list shows a part of the results. Numbered stars: 1 amine (or outer) side, 2 acyl side, 3 side chain; on linkers, the order of the positions; unused ones are H or OH. Where a SMILES comes first, the peptide text is derived from it. Square brackets hold non-standard residues; d marks the D form. Residues, ends and D or L forms follow the SMILES beside them. Peptide text beside a SMILES is read from it. [ ]: non-standard residue; d: D form. LeuΨ(S-CHOHCH2)Ala = CC(C)C[C@H](N[*:1])[C@@H](O)C[C@@H](C)C(=O)[*:2]; X2 = O=C([C@H](Cc1ccc(O[P+](O)(O)O)cc1)N[*:1])[*:2]; Orn(CH(NH2)2) = NC(N)NCCC[C@H](N)C(=O)O; Sta = CC(C)C[C@H](N)[C@@H](O)CC(=O)O

Test: PubChem AID 977610
Settings: PDB protein-ligand complexes, literature Ki

Q: With `C[C@@H]1N[C@@H](c2cn(-c3ccccc3)nn2)[C@H](O)[C@@H]1O` as the compound, how does the Ki (protein: Alpha-L-fucosidase Fuc2970, PDB entry 4pee) read?
A: 0.0048 µM (active)

Q: With `NCCCC[C@H](N[C@@H](CCc1ccccc1)C(=O)O)C(=O)N1CC=C[C@H]1C(=O)O` as the compound, how does the Ki (protein: human somatic angiontensin-I converting enzyme N domain, PDB entry 2c6n) read?
A: 0.131 µM (active)

Q: Which Ki (protein: Aminopeptidase N, PDB entry 4qhp) does the source give for `NCc1ccc(C[C@H](C[P+](O)(O)[C@@H](N)CCc2ccccc2)C(=O)O)cc1` here?
A: 0.009 µM (active)

Q: For `N[C@@H](CCc1ccccc1)[P+](O)(O)C[C@@H](Cc1ccccc1)C(O)O`, which Ki (protein: Aminopeptidase N, PDB entry 4qme) is on record?
A: 0.302 µM (active)

Q: For `NCc1cccc(C[C@H](C[P+](O)(O)[C@@H](N)CCc2ccccc2)C(=O)O)c1`, which Ki (protein: Aminopeptidase N, PDB entry 4quo) is on record?
A: 0.012 µM (active)

Q: With `N[C@@H](CCc1cccnc1)[P+](O)(O)C[C@@H](Cc1ccccc1)C(=O)O` as the compound, how does the Ki (protein: Aminopeptidase N, PDB entry 4qir) read?
A: 0.112 µM (active)

Q: For `O=C(O)c1cccc(-c2cnc([C@@H](O)CCc3ccc(-c4ccccc4)cc3)o2)n1`, which Ki (protein: Humanized Variant of Fatty Acid Amide Hydrolase (L192F, F194Y, A377T, S435N, I491V, V495M), PDB entry 3k83) is on record?
A: 0.022 µM (active)

Q: For `O=C(O)c1cccc(-c2cnc([C@@H](O)CCCCCCc3ccccc3)o2)n1`, which Ki (protein: Humanized Variant of Fatty Acid Amide Hydrolase (L192F, F194Y, A377T, S435N, I491V, V495M), PDB entry 3k7f) is on record?
A: 0.02 µM (active)

Q: For `Cc1ccc(-c2cnc([C@@H](O)CCCCCCc3ccccc3)o2)nc1`, which Ki (protein: Fatty-acid amide hydrolase 1 (L192F, F194Y, A377T, S435N, I491V, V495M mutation), PDB entry 4j5p) is on record?
A: 0.012 µM (active)

Q: What does the source list for `O=C1CC(NC(=O)c2c(Cl)cccc2Cl)=CC=N1`?
A: Ki (protein: Non-receptor tyrosine-protein kinase TYK2 (D1023N mutation), PDB entry 4gfo): 0.24 µM (active); Ki (protein: Tyrosine-protein kinase JAK2, PDB entry 4gfm): 0.06 µM (active)

Q: For `CC(=O)N[C@@H](CCCNC(N)N)C(=O)N[C@@H](Cc1c[nH]c2ccccc12)C(=O)N[C@H]1CCCCCCCNC(=O)[C@@H]2CCCN2C(=O)[C@H](CCCNC(N)N)NC(=O)[C@H](C)NC(=O)[C@@H]2CCCN2C(=O)[C@H](Cc2ccccc2)NC1=O`, which Ki (protein: Menin, PDB entry 4i80) is on record?
A: 0.0238 µM (active)

Q: For `Oc1ccc(Br)cc1/C=C/S(O)(O)O`, which Ki (protein: CARBONIC ANHYDRASE 2, PDB entry 4bcw) is on record?
A: 100 µM (active)

Q: Which Ki (protein: Glutamyl aminopeptidase, PDB entry 4kx8) does the source give for `CC(C)C[C@@H](N)[C@H](O)C(=O)N[C@H](C(=O)N[C@H](C(=O)N[C@@H](CC(=O)O)C(=O)O)C(C)C)C(C)C` here?
A: 0.074 µM (active)

Q: For `O=[N+]([O-])c1ccc2n[nH]nc2c1`, which Ki (protein: KEMP ELIMINASE HG3.17 (V6I, Q37K, K50Q, G82A, M84C, S89N, Q90F, T105I, A125T, T142N, T208M, S265T, F267M, W275A, R276F,, PDB entry 4bs0) is on record?
A: 2 µM (active)

Q: With H-RWQDTRL-OH as the compound, how does the Ki (protein: CFTR Associated Ligand (CAL) PDZ domain, PDB entry 4k75) read?
A: 56.2 µM (active)

Q: With H-SRWQTSII-OH as the compound, how does the Ki (protein: CFTR Associated Ligand (CAL) PDZ domain, PDB entry 4k6y) read?
A: 14.8 µM (active)

Q: For `CSCC[C@H](NC(=O)[C@H](CO)NC(=O)[C@H](CCC(N)=O)NC(=O)[C@H](CCCN=C(N)N)NC(=O)[C@H](CS)NC(=O)[C@@H](N)[C@@H](C)O)C(=O)N[C@@H](CS)C(=O)N[C@H](C(=O)N[C@@H](C)C(=O)N[C@@H](CCCN=C(N)N)C(=O)O)[C@@H](C)O` (tested in a mixture with another compound) (H-TCRQSMCTAR-OH), which Ki (protein: urokinase-type plasminogen activator (uPA), PDB entry 4mnv) is on record?
A: 11.6 µM (active)

Q: Which Ki (protein: tRNA guanine transglycosylase (TGT), PDB entry 4kwo) does the source give for `CNc1nc2c(CC[C@H]3O[C@@H](OC)[C@H](O)[C@@H]3OC)c3nc(N)[nH]c(=O)c3cc2[nH]1` here?
A: 0.353 µM (active)

Q: For `Cc1nnc(CNCCN2C(O)c3cccc4c(N(C)C)ccc(c34)C2O)s1` (stereo not drawn), which Ki (protein: insect beta-N-acetyl-D-hexosaminidase OfHex1, PDB entry 3wmc) is on record?
A: 0.31 µM (active)

Q: Which Ki (protein: insect beta-N-acetyl-D-hexosaminidase OfHex1, PDB entry 3wmb) does the source give for `Cc1nnc(CNCCN2C(O)c3cccc4cccc(c34)C2O)s1` (stereo not drawn) here?
A: 4.28 µM (active)

Q: For `CC(=O)N[C@@H](Cc1ccc(O[P+](O)(O)O)cc1)C(=O)N[C@H](C(=O)N1CCC[C@H]1C(=O)N[C@@H](CCC(=O)O)C(=O)N1CCC[C@H]1C(N)=O)[C@@H](C)O` (Ac-[X2]TPEP-NH2), which Ki (protein: E3 ubiquitin-protein ligase CBL, PDB entry 4gpl) is on record?
A: 1.3 µM (active)

Q: Which Ki (protein: AmpC Beta-Lactamase, PDB entry 4old) does the source give for `N[C@H](C(=O)O)[C@@H]1N=C(C(=O)O)CCS1` here?
A: 2000 µM (active)

Q: With `C=C1CS[C@H]([C@H](N)C(=O)O)N=C1C(=O)O` as the compound, how does the Ki (protein: AmpC Beta-Lactamase, PDB entry 4okp) read?
A: 2000 µM (active)

Q: For `Cc1ccc(NC(=O)c2cccc(C(F)(F)F)c2)cc1-c1ccc2nc(NC3CC3)ncc2c1`, which Ki (protein: Mitogen-activated protein kinase 1 (Q103A, C164L mutation), PDB entry 4i5h) is on record?
A: 0.002 µM (active)

Q: With `Cc1cccc(Nc2cc(S(O)(O)O)c(N)c3c2C(=O)c2ccccc2C3=O)c1` as the compound, how does the Ki (protein: ecto-nucleoside triphosphate diphosphohydrolase 2, RnNTPDase2, PDB entry 4cd1) read?
A: 12.8 µM (active)

Q: Which Ki (protein: Avermectin-sensitive glutamate-gated chloride channel GluCl alpha, PDB entry 4tnw) does the source give for `CCCCCC(=O)O[C@@H](CO)CO[P+](O)(O)OCC[N+](C)(C)C` here?
A: 167 µM (active)

Q: With `Nc1ncnc2c(CN3C[C@H](CSCC[C@H](N)C(=O)O)[C@@H](O)C3)c[nH]c12` as the compound, how does the Ki (protein: 5'-methylthioadenosine/S-adenosylhomocysteine nucleosidase, PDB entry 4f3k) read?
A: 6.9e-05 µM (active)

Q: For `Nc1ncnc2c(CN3C[C@H](O)[C@H](O)[C@H]3CO)c[nH]c12`, which Ki (protein: Inosine-adenosine-guanosine-nucleoside hydrolase, PDB entry 4i71) is on record?
A: 0.018 µM (active)

Q: Which Ki (protein: Inosine-adenosine-guanosine-nucleoside hydrolase, PDB entry 4i72) does the source give for `Nc1ncnc2c([C@@H]3N[C@H](CO)[C@@H](O)[C@H]3O)c[nH]c12` here?
A: 0.0009 µM (active)

Q: What does the source list for `O=c1[nH]cnc2c(CN3C[C@H](O)[C@H](O)[C@H]3CO)csc12`?
A: Ki (protein: Inosine-adenosine-guanosine-nucleoside hydrolase, PDB entry 4i73): 0.19 µM (active); Ki (protein: Inosine-adenosine-guanosine-nucleoside hydrolase, PDB entry 4i74): 0.19 µM (active)

Q: With `CSCC[C@H](NC(=O)[C@H](C)N)C(=O)N[C@@H](CCCNC(N)N)C(=O)N[C@H](C(=O)O)C(C)C` (H-AM[Orn(CH(NH2)2)]V-OH) as the compound, how does the Ki (protein: E3 ubiquitin-protein ligase XIAP (C202A, C213G mutation), PDB entry 4j48) read?
A: 2.41 µM (active)

Q: Which Ki (protein: PDE10A2, PDB entry 4lm1) does the source give for `O=[N+]([O-])c1cccc2ncccc12` here?
A: 590 µM (active)

Q: With `Nc1nc(N)c2cc(CNc3cc(Cl)ccc3Cl)cnc2n1` as the compound, how does the Ki (protein: Dihydrofolate reductase(Q35S, N64F mutants), PDB entry 3oaf) read?
A: 0.0016 µM (active)

Q: What about the Ki (protein: human Dihydrofolate reductase, DHFR, PDB entry 4g95) of the same compound?
A: 0.0244 µM (active)

Q: Which Ki (protein: Memapsin 2(?-secretase 1), PDB entry 1xn3) does the source give for `CC[C@H](C)[C@H](NC(=O)[C@H](CCC(=O)O)NC(=O)[C@H](CCC(=O)O)NC(=O)[C@@H](NC(=O)[C@@H](N)CCCCN)[C@@H](C)O)C(=O)N[C@@H](CO)C(=O)N[C@@H](CCC(=O)O)C(=O)N[C@H](C(=O)N[C@@H](CC(N)=O)C(=O)N[C@@H](CC(C)C)[C@@H](O)CC(=O)N[C@H](C(=O)N[C@@H](C)C(=O)N[C@@H](CCC(=O)O)C(=O)N[C@@H](Cc1ccccc1)C(=O)O)C(C)C)C(C)C` (H-KTEEISEVN[Sta]VAEF-OH) here?
A: 0.04 µM (active)

Q: With `CC[C@H](C)[C@H](NC(=O)[C@H](CO)NC(=O)[C@H](CCCCNC(C)=O)NC(=O)[C@H](Cc1ccccc1)NC(=O)[C@@H](NC(=O)[C@H](CCC(=O)O)NC(=O)[C@H](Cc1ccc(O)cc1)NC(=O)[C@@H](NC(=O)[C@@H](N)CCCNC(N)N)[C@@H](C)O)[C@@H](C)O)C(=O)N[C@@H](CCSC)C(=O)N[C@@H](CCCCN)C(=O)N[C@@H](CCCCN)C(=O)N[C@@H](CO)C(=O)O` (H-[Orn(CH(NH2)2)]TYETFK(Ac)SIMKKS-OH) as the compound, how does the Ki (protein: Bromodomain-containing protein 4, PDB entry 2lsp) read?
A: 274 µM (active)

Q: For `CC(C)C[C@H](NC(=O)[C@H](CC(N)=O)NC(=O)[C@@H](NC(=O)[C@H](CCC(=O)O)NC(=O)[C@H](CO)NC(=O)[C@H](Cc1c[nH]c2ccccc12)NC(=O)[C@@H](N)Cc1c[nH]c2ccccc12)C(C)C)[C@@H](O)C[C@@H](C)C(=O)N[C@@H](C)C(=O)N[C@@H](CCC(=O)O)C(=O)N[C@@H](Cc1ccccc1)C(=O)O` (H-WWSEVN[LeuΨ(S-CHOHCH2)Ala]AEF-OH), which Ki (protein: Memapsin 2(?-secretase 1), PDB entry 1xn2) is on record?
A: 3e-05 µM (active)

Q: For `CN(C[C@H]1O[C@@H](n2ccc(=O)[nH]c2=O)C[C@@H]1O)C(c1ccccc1)c1ccccc1`, which Ki (protein: Deoxyuridine 5'-triphosphate nucleotidohydrolase, putative, PDB entry 3t70) is on record?
A: 0.5 µM (active)

Q: Which Ki (protein: Deoxyuridine 5'-triphosphate nucleotidohydrolase, putative, PDB entry 3t60) does the source give for `O=c1ccn([C@H]2C[C@H](O)[C@@H](CNC(c3ccccc3)(c3ccccc3)c3ccccc3)O2)c(=O)[nH]1` here?
A: 0.2 µM (active)

Q: For `O=c1ccn([C@H]2C[C@H](O)[C@@H](CNC(c3ccccc3)c3ccccc3)O2)c(=O)[nH]1`, which Ki (protein: Deoxyuridine 5'-triphosphate nucleotidohydrolase, putative, PDB entry 3t64) is on record?
A: 0.2 µM (active)

Q: For `Cn1ccnc1[C@@H](NC[C@H]1O[C@@H](n2ccc(=O)[nH]c2=O)C[C@@H]1O)c1ccccc1`, which Ki (protein: Deoxyuridine 5'-triphosphate nucleotidohydrolase, putative, PDB entry 3t6y) is on record?
A: 3 µM (active)
